Laboratory results: PubChem BioAssay (NCATS)
Inconclusive results are not listed. Active and inactive are the calls of the source. Unless noted, calls follow the shape of the dose curve; as a rule, active = well fitted curve in the direction sought with a large enough effect; inconclusive = small, poorly fitted or top-dose-only effect, or another doubt; inactive = no such curve, though single readings can be large; an effect the other way counts as inactive or inconclusive.

Experiments:
7G8 = assay: qHTS profiling for inhibitors of Plasmodium falciparum proliferation (AID 504749); also: nearly all actives have a fitted effect of over 60% in size; also: potency is read from the fitted curve at half-maximal effect; details: P. falciparum in erythrocytes, SYBR Green DNA, 72 h; series mostly up to 28.7 µM
Procedure, shortened: (§1)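 SYBR Green fluorescence of parasite DNA, read after lysis and overnight dark incubation, measured growth over 72 h in erythrocyte culture at 0.3% parasitemia and 2.5% hematocrit. Data normalised to DMSO and 0.29 uM artemisinin, with plate-drift correction.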

DIV14 = assay: as above; details: P. falciparum in erythrocytes, SYBR Green DNA, 72 h; series mostly up to 28.7 µM
Procedure, shortened: as §1

DIV17 = assay: as above; details: P. falciparum in erythrocytes, SYBR Green DNA, 72 h; series mostly up to 28.7 µM
Procedure, shortened: as §1

DIV30 = assay: as above; details: P. falciparum in erythrocytes, SYBR Green DNA, 72 h; series mostly up to 28.7 µM
Procedure, shortened: as §1

ECU = assay: as above; details: P. falciparum in erythrocytes, SYBR Green DNA, 72 h; series mostly up to 28.7 µM
Procedure, shortened: as §1

ICS = assay: as above; details: P. falciparum in erythrocytes, SYBR Green DNA, 72 h; series mostly up to 28.7 µM
Procedure, shortened: as §1

TAB109 = assay: as above; details: P. falciparum in erythrocytes, SYBR Green DNA, 72 h; series mostly up to 28.7 µM
Procedure, shortened: as §1

[1] = target: Luciferin 4-monooxygenase (Photinus pyralis) (UniProt P08659); assay: Biochemical firefly luciferase enzyme assay for NPC (AID 624030);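 also: purified P. pyralis luciferase at 10 nM with luciferin and ATP substrate; nearly all actives have a fitted effect of over 70% in size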
Procedure, shortened: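 Direct inhibition of firefly luciferase enzyme (10 nM final, 50 mM Tris Acetate) assessed by luminescence within 5 minutes. Percent activity scaled between DMSO and PTC124 positive control, with concentration-effect curves classified by fit quality and response.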

JCK = assay: qHTS profiling for inhibitors of Plasmodium falciparum proliferation (AID 504749); also: nearly all actives have a fitted effect of over 60% in size; also: potency is read from the fitted curve at half-maximal effect; details: P. falciparum in erythrocytes, SYBR Green DNA, 72 h; series mostly up to 28.7 µM
Procedure, shortened: as §1

PC26 = assay: as above; details: P. falciparum in erythrocytes, SYBR Green DNA, 72 h; series mostly up to 28.7 µM
Procedure, shortened: as §1

[2] = Primary qHTS for small molecule stabilizers of the endoplasmic reticulum resident proteome: Secreted ER Calcium Modulated Protein (SERCaMP) assay (AID 1508630)
Procedure, shortened: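 The SH-SY5Y reporter protocol was run at 3 concentrations up to 38.3 uM (primary) or 11 concentrations (follow-up): 16 h compound, 100 nM thapsigargin for 4 h, then extracellular luciferase luminescence.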

[3] = target: Calcium and integrin-binding protein 1 (Homo sapiens) (UniProt Q99828); assay: Primary qHTS for Identification of Calcium Integrin Binding Protein 1 (CIB1) Competitor (AID 1508620);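 also: GST tagged CIB1 binding a fluorescein labelled alphaIIb integrin peptide tracer; top concentration of the series differs between compounds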
Procedure, shortened: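 CIB1-GST (1 uM final) and compound incubated 15 min at room temperature before adding FITC-alphaIIb peptide tracer (100 nM final). Competition for binding read by fluorescence polarization (ex 480, em 540) after another 15 min at room temperature.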

[4] = NCATS anti-infectives library activity on the primary C. elegans qHTS viability assay (AID 1745855; calls by dose curve; also: potency is read from the fitted curve at half-maximal effect)
Procedure, shortened: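 GFP read-out by 488 nm laser cytometry at day 0, 3 and 7, gated on object perimeter, area and peak intensity, scored viability of PE254-GFP-FLuc worms exposed to compound in S medium with bacterial capsules at 21 °C.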

[5] = target: Cytochrome P450 3A4 (Homo sapiens) (UniProt P08684); assay: qHTS Assay for Inhibitors and Substrates of Cytochrome P450 3A4 (AID 884); also: nearly all actives have a fitted effect of over 50% in size
Procedure, shortened: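 Luminescent readout of luciferin produced by CYP3A4 (20 nM) dealkylation of Luciferin-PPXE, 25 uM (its KM). NADPH-driven reaction ran 60 min at RT after 10 min compound preincubation; data scaled to 57 uM ketoconazole as 100% inhibition.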

[6] = target: Cytochrome P450 2C9 (Homo sapiens) (UniProt P11712); assay: qHTS Assay for Inhibitors and Substrates of Cytochrome P450 2C9 (AID 883); also: potency is read from the fitted curve at half-maximal effect; nearly all actives have a fitted effect of over 60% in size
Procedure, shortened: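 Luminescent read-out of deoxyluciferin hydroxylation, normalized to 57uM sulphaphenazole (AC100). Reaction: 10nM enzyme, 100uM Luciferin-H (equal to KM), 25mM KPO4, 10 min compound preincubation, then 60 min with NADPH regeneration, both at 37C.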

[7] = target: Cytochrome P450 3A4 (Homo sapiens) (UniProt P08684); assay: qHTS Assay for Activators of Cytochrome P450 3A4 (AID 885); also: nearly all actives have a fitted effect of over 65% in size
Procedure, shortened: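 Human CYP3A4 dealkylates Luciferin-PPXE to luciferin, which luciferase detection converts to light. Substrate was at its KM (25uM), buffer 200mM KPO4, reaction 60 min at RT.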

[8] = target: Cytochrome P450 2D6 (Homo sapiens) (UniProt P10635); assay: qHTS Assay for Inhibitors and Substrates of Cytochrome P450 2D6 (AID 891)
Procedure, shortened: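 Luminescent read-out of luciferin formed by 5 nM human CYP2D6 demethylating 30 uM Luciferin-ME EGE (Km level) over 60 min at room temperature after NADPH regeneration addition. Data normalized to full inhibition by 1.43 uM quinidine.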

[9] = target: Ferritin light chain (Equus caballus) (UniProt P02791); assay: qHTS Validation Assay for Identification of Novel General Anesthetics (AID 2323)
Procedure, shortened: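 Normalized fluorescence response, scaled between free 1-AMA and 1-AMA/apoferritin complex, fitted to a four-parameter Hill equation for concentration-effect values. Binding mix: 10 uM horse-spleen apoferritin, 50% saturated 1-AMA in PBS; read 380/535 nm after 10 min.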

CP262 = assay: qHTS profiling for inhibitors of Plasmodium falciparum proliferation (AID 504749); also: nearly all actives have a fitted effect of over 60% in size; also: potency is read from the fitted curve at half-maximal effect; details: P. falciparum in erythrocytes, SYBR Green DNA, 72 h; series mostly up to 28.7 µM
Procedure, shortened: as §1

W2 = assay: as above; details: P. falciparum in erythrocytes, SYBR Green DNA, 72 h; series mostly up to 28.7 µM
Procedure, shortened: as §1

Measured: Potency

Sequence of Luciferin 4-monooxygenase (Photinus pyralis) (P08659 whole entry, looked up): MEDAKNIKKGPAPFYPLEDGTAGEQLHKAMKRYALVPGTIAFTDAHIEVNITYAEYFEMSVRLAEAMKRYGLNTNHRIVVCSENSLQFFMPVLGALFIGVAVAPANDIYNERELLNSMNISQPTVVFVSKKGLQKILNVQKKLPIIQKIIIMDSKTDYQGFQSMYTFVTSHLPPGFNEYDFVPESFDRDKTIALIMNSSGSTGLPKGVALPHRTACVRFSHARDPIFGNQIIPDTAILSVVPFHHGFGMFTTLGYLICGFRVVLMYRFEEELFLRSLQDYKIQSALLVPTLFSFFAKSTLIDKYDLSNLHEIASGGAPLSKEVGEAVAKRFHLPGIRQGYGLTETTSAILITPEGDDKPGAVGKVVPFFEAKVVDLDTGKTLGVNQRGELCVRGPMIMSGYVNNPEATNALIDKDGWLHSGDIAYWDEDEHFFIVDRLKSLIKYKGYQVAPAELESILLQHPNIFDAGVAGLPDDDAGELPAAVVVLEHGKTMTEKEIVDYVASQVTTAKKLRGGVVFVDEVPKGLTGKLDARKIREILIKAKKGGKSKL
Sequence of Cytochrome P450 3A4 (Homo sapiens) (P08684 whole entry, looked up): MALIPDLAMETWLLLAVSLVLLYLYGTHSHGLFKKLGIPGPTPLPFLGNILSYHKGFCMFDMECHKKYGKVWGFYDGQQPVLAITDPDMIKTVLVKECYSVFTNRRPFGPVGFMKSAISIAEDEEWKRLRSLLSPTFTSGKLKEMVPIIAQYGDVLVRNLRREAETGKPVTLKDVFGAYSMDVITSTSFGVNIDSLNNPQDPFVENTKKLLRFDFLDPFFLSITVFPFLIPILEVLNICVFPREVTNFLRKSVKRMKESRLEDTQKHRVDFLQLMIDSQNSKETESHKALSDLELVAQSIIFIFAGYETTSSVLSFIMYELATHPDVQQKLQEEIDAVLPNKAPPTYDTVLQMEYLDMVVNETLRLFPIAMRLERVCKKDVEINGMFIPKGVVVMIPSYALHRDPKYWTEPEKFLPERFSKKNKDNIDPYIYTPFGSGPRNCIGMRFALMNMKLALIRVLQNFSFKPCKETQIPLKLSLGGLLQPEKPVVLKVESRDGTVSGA
Sequence of Ferritin light chain (Equus caballus) (P02791 2-175 limits assumed): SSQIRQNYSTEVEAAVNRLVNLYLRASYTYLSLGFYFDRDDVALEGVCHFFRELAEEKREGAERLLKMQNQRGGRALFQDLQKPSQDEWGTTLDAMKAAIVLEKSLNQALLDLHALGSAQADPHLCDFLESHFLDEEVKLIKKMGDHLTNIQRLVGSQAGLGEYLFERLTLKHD
Sequence of Calcium and integrin-binding protein 1 (Homo sapiens) (Q99828 whole entry, looked up): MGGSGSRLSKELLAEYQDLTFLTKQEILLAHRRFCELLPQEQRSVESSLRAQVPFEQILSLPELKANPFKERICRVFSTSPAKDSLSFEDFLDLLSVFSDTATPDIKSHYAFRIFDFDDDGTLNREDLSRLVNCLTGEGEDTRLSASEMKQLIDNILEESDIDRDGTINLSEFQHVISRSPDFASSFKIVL
Sequence of Cytochrome P450 2D6 (Homo sapiens) (P10635 whole entry, looked up): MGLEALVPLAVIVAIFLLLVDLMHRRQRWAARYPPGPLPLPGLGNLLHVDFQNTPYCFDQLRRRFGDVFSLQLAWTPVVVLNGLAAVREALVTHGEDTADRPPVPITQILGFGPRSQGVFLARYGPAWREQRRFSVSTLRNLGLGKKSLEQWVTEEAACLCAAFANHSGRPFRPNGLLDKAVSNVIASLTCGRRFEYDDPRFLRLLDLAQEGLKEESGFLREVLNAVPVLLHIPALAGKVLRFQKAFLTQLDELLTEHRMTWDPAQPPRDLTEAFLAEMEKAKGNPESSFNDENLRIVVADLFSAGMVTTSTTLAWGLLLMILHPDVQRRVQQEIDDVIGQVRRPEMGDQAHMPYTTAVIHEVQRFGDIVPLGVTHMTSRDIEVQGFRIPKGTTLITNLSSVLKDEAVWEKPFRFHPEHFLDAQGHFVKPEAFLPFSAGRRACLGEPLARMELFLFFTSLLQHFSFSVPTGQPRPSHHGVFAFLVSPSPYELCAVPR
Sequence of Cytochrome P450 2C9 (Homo sapiens) (P11712 whole entry, looked up): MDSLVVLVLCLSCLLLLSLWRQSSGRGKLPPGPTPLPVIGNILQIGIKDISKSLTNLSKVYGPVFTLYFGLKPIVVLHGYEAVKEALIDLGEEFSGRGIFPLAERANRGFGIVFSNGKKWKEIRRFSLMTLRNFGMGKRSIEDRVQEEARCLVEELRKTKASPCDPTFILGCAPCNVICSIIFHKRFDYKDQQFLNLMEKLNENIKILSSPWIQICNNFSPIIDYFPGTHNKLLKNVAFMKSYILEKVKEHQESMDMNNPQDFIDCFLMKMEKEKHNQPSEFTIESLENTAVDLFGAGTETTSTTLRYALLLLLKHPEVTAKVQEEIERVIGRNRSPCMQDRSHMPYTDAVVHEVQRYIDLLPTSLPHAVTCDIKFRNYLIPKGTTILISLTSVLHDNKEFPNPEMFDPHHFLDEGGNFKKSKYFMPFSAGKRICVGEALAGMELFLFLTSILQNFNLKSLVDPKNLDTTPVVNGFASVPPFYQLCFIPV

CO[C@H]1/C=C/O[C@@]2(C)Oc3c(C)c(O)c4c(O)c(c(/C=N\N5CCN(C6CCCC6)CC5)c(O)c4c3C2=O)NC(=O)/C(C)=C\C=C\[C@H](C)[C@H](O)[C@@H](C)[C@@H](O)[C@@H](C)[C@H](OC(C)=O)[C@@H]1C
active: 7G8 141 nM | DIV14 675 nM | DIV17 601 nM | DIV30 849 nM | ECU 199 nM | ICS 112 nM | TAB109 1.26 µM

C=C1/C(=C\C=C2/CCC[C@]3(C)[C@@H]([C@H](C)CCCC(C)(C)O)CC[C@@H]23)C[C@@H](O)C[C@@H]1O
inactive: [1] | JCK | PC26

CC[C@@H](C)[C@H]1O[C@]2(CC[C@@H]1C)C[C@@H]1C[C@@H](C/C=C(\C)[C@@H](O[C@@H]3C[C@H](OC)[C@H](O[C@H]4C[C@H](OC)[C@@H](O)[C@H](C)O4)[C@H](C)O3)[C@@H](C)/C=C/C=C3\CO[C@@H]4[C@@H](O)C(C)=C[C@@H](C(=O)O1)[C@]34O)O2
inactive: [2]

O=C(/C=C\n1cnc(-c2cc(C(F)(F)F)cc(C(F)(F)F)c2)n1)NNc1cnccn1
inactive: [3]
active: [4] 25.8 µM

O=C(CCc1ccc(O)cc1)c1c(O)cc(O)cc1O[C@@H]1O[C@H](CO)[C@@H](O)[C@H](O)[C@H]1O
inactive: [5]

N=C1Sc2ccccc2C2=NCCCN12
active: [6] 794 nM
inactive: [7] | [8]

NCCC(=O)NCCc1cnc[nH]1
inactive: [7] | [9]

N=C(N)SCCc1cccc(CCSC(=N)N)c1
inactive: [9]

CN=C(N)NCCCC(N)C(=O)O (stereo unspecified)
not listed: [2] | [3] | [4] | [5] | [6] | [7] | [8] | [9]
inactive: all other assays above

CN1C(=O)CCC1c1cccnc1 (stereo unspecified)
not listed: [2] | [3] | [4] | [6] | [7] | [8] | [9]
inactive: all other assays above

OC[C@H]1O[C@@H](n2cnc3c(NCCc4ccccc4)ncnc32)[C@H](O)[C@H]1O
inactive: [5]
